High-throughput results as filed in PubChem.
HPGD block: HPGD (human) dehydrogenase inhibition | Potency, µM, actives largely listed as inhibitors | P15428 | purified HPGD, NADH fluorescence kinetic, PGE2 substrate | hit rate 4.3% among 150,000; active means well fitted inhibition curve with a large enough effect, not every such curve was filed as active; inconclusive means small, poorly fitted or top-dose-only effect, or another doubt; inactive means no such curve, though single readings can be large or run the other way
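20 nM HPGD preincubated 15 min at room temperature with compound in 50 mM Tris-HCl pH 8, 0.01% Tween 20. Started with 1 mM NAD+ and 30 uM prostaglandin E2; NADH fluorescence (360/450 nm) read 5 times over 30-s intervals, last minus first.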
IMPase Li inh: cell-permeable IMPase inhibitors with lithium potentiation | CHO-M1 cells, IP1 TR-FRET (IP-One), carbachol + lithium | Potency, µM (highest dose often 59.4 µM), hits mostly inhibitors | hit rate 0.35% among 210,000;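 further: IP1 builds up when IMPase is blocked and the TR-FRET signal falls; nearly all actives have a fitted effect of over 50% in size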
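Concentration–response in CHO-M1 cells, lithium-potentiated; 30 min at 37C. IP1 detected by competitive TR-FRET after 10 min lysis at RT. Hill-fitted AC50.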
ALDH1A1 block: inhibitors of human aldehyde dehydrogenase 1A1. P00352. Purified ALDH1A1, NADH fluorescence, propionaldehyde substrate. Potency, µM (doses to about 75.3 µM), most hits filed as inhibitors. hit rate 7.3% among 220,000. AID 1030; active means well fitted inhibition curve with a large enough effect, not every such curve was filed as active; inconclusive means small, poorly fitted or top-dose-only effect, or another doubt; inactive means no such curve, though single readings can be large or run the other way
IMPase inh: cell-permeable inhibitors of inositol monophosphatase (IMPase) | CHO-M1 cells, IP1 accumulation, HTRF TR-FRET ratio | P97697 | 120,000 tested, under 10 active | inhibition (IP1 accumulation), % at 46.1 µM; active means well fitted curve in the direction sought with a large enough effect in the signal ratio, not every such curve was filed as active; inconclusive means small, poorly fitted or top-dose-only effect, or a change in a side signal; inactive means no such curve, though single readings can be large or run the other way; the % refers to the signal ratio;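 further: cells stimulated with carbachol in lithium chloride buffer; higher means more IMPase inhibition seen as more IP1 and lower FRET ratio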
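Carbachol-driven Gq signalling in CHO-M1 cells (2000/well) generates IP1. Compounds that block IMPase raise IP1 and so reduce the FRET signal from Eu-anti-IP1 and d2-IP1 after a 10 min room-temperature lysis.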
NPSR antag: neuropeptide S receptor (human) antagonism, cAMP; Q6W5P4; CHO-NPSR cells, cAMP TR-FRET, antagonist mode; Potency, µM (highest dose often 38.3 µM), most hits filed as inhibitors; hit rate 1% among 220,000; further: nearly all actives have a fitted effect of over 50% in size
12-hLO inh: blocks human 12-lipoxygenase activity; hit rate 0.12% among 150,000; AID 1452; Potency, µM (series often up to 57.1 µM), most hits filed as inhibitors; purified 12-hLO, xylenol orange hydroperoxide absorbance; P18054; further: nearly all actives have a fitted effect of over 55% in size
Target sequence (P18054 whole entry, looked up): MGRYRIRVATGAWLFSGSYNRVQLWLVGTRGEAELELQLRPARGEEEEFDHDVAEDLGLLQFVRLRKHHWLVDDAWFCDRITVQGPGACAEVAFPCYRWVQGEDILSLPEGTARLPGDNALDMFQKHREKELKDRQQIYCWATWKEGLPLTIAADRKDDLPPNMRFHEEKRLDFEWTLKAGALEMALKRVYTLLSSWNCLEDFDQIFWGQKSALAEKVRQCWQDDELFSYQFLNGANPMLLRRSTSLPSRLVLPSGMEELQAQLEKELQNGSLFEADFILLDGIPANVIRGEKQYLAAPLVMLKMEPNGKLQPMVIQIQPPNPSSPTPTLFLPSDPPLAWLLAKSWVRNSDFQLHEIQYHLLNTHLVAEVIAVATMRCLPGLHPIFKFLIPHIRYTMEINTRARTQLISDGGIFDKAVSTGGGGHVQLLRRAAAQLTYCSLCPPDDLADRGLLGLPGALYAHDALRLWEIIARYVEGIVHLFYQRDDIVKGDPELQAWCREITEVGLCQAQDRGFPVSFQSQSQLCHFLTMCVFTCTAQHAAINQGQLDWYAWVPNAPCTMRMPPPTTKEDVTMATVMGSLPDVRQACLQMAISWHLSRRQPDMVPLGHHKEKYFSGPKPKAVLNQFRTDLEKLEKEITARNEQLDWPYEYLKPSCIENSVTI
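Hydroperoxide output read as Fe(III)-xylenol orange absorbance, 573-to-405 nm ratio, after 30 min reaction with 40 uM arachidonic acid. Enzyme: 150 nM purified human 12hLO, 15 min compound preincubation; 25 mM Hepes pH 7.0, room temperature.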
Of the large screens only hits and unclear results are named; the others gave an inactive call. Sampled rows, rich in hits. Any-hit rate of the full collection: about 8.9%. Unless noted, the call rests on the fitted dose curve; in most records, active means well fitted curve in the direction sought with a large enough effect; inconclusive means small, poorly fitted or top-dose-only effect, or another doubt; inactive means no such curve, though single readings can be large; an effect the other way counts as inactive or inconclusive.

COc1ccc(CC(=O)Nc2ccc(C(N)=O)cc2)cc1	none (no result: HPGD block, IMPase Li inh, ALDH1A1 block, IMPase inh, 12-hLO inh)
COc1ccc(S(=O)(=O)N(CC(=O)Nc2ccc(S(=O)(=O)N3CCOCC3)cc2)c2ccccc2)cc1	HPGD block 3.55µM, ALDH1A1 block inconclusive
CCCCCCC1CC(C)(/C(C)=N/NC(N)=O)OC1=O (centres undefined)	none
COc1ccc2ccc3c(c2c1)N=CC1(O3)N(C)c2ccccc2C1(C)C (centres undefined)	HPGD block inconclusive, ALDH1A1 block 13µM
Oc1ccc(O)cc1	HPGD block 7.9µM
C=CC(=O)OCCOCCOC(=O)C=C	ALDH1A1 block 25µM (no result: IMPase inh, NPSR antag)
O=c1[nH]c(-c2ccccc2F)nc2c1sc(=S)n2Cc1ccccc1	HPGD block 10µM
CCCOC(=O)c1ccc(NC(=O)CSC2=Nc3ccccc3C3CC=NN23)cc1 (centres undefined)	HPGD block inconclusive, ALDH1A1 block 32µM
COc1ccc(CCNC(=O)CSc2ccccn2)cc1	ALDH1A1 block inconclusive (no result: HPGD block, IMPase inh, 12-hLO inh)
COc1ccc(-n2c(SCc3ccc([N+](=O)[O-])cc3)nnc2-c2ccc(C)cc2)cc1	none (no result: IMPase inh)
O=C(CN(Cc1ccccc1)S(=O)(=O)c1ccccc1)N/N=C/c1ccc2c(c1)OCO2	HPGD block 11µM, ALDH1A1 block inconclusive, NPSR antag inconclusive
CCc1cc2c(=O)n(Cc3ccco3)c(SCC(=O)N(C)C3CCS(=O)(=O)C3)nc2s1 (centres undefined)	ALDH1A1 block 10µM (no result: HPGD block, IMPase inh, 12-hLO inh)
CCOc1ccc(NC(=S)N2CCC(c3nc4ccccc4[nH]3)CC2)cc1	none (no result: HPGD block, IMPase inh, 12-hLO inh)
COc1ccc(OC)c(C(=O)CN2CCN(S(=O)(=O)c3ccc(Br)cc3)CC2)c1	ALDH1A1 block 1.6µM
COc1cccc(CN2CCN(C(=O)c3cccs3)CC2)c1OC	ALDH1A1 block 18µM
COc1ccc(NC2=NC(C)(CO)CS2)cc1 (centres undefined)	none (no result: HPGD block, IMPase Li inh, IMPase inh, 12-hLO inh)
O=C(CSc1nc2ccccc2s1)N1CCCCC1	HPGD block 2.8µM, ALDH1A1 block 4.5µM
Cc1ccc(C)n1-c1ccc2c(c1)COC2=O	ALDH1A1 block inconclusive
Cc1ccc(NC(=O)CSc2ccc(-c3ccco3)nn2)cc1	ALDH1A1 block 3.2µM (no result: HPGD block, IMPase inh, 12-hLO inh)
COC(=O)c1cc(Br)c(=O)n(-c2ccc(F)cc2)c1	none
CCCCC(=O)N1CCN(c2ccc(OC)cc2[N+](=O)[O-])CC1	HPGD block 14µM, ALDH1A1 block inconclusive (no result: IMPase inh)
COC(=O)N=Nc1c(O)n(Cc2ccccc2)c2ccccc12	none (no result: HPGD block, IMPase Li inh, ALDH1A1 block, IMPase inh, 12-hLO inh)
CCN1CCCc2cc(CN(CCN3CCOCC3)C(=S)Nc3ccc(C)cc3)ccc21	ALDH1A1 block 6.3µM (no result: HPGD block, IMPase inh, 12-hLO inh)
Cc1c(Cl)cccc1NC(=O)NC1CCCCC1	none
Oc1ccccc1	none (no result: IMPase inh, NPSR antag)
N/C(=N\NC(=O)c1ccc(Cl)cc1)c1cnccn1	none (no result: HPGD block, IMPase Li inh, ALDH1A1 block, IMPase inh, 12-hLO inh)
Cc1ccnc(SCc2cc(=O)c(OC(=O)c3ccc(Cl)c([N+](=O)[O-])c3)co2)n1	HPGD block inconclusive, ALDH1A1 block 7.5µM (no result: IMPase inh)
CCOC(=O)C1(Cc2cccc(OC)c2)CCN(Cc2cnc(N)nc2)CC1	none (no result: HPGD block, IMPase inh, 12-hLO inh)
O=C(CCCN1CCC(O)(c2ccc(Br)cc2)CC1)c1ccc(F)cc1	none (no result: NPSR antag)
Brc1ccc(-c2nc(N/N=C/c3cccnc3)c3ccccc3n2)cc1	HPGD block inconclusive, ALDH1A1 block inconclusive, NPSR antag 10µM
CN1CCN(C2=Cc3cc(Cl)ccc3Sc3cc(F)ccc32)CC1	NPSR antag inconclusive
Cc1cc(NS(=O)(=O)c2ccc(NC(=O)/C=C/c3ccc(C)o3)cc2)nc(C)n1	ALDH1A1 block 3.55µM (no result: HPGD block, IMPase Li inh, IMPase inh, 12-hLO inh)
O=[N+]([O-])c1cccc(NC(=S)NCc2ccncc2)c1	ALDH1A1 block 9.5µM (no result: HPGD block, IMPase inh, 12-hLO inh)
Cc1cc2cc(CN(Cc3ccc4c(c3)OCO4)C(=O)c3cnccn3)c3nnnn3c2cc1C	ALDH1A1 block 14.1µM
Cn1c2c(c(=O)n(C)c1=O)C(NS(=O)(=O)c1ccccc1)(C(F)(F)F)C(=O)N2 (centres undefined)	IMPase inh inconclusive
CC1Cc2ccccc2N1C(=O)CSc1nc2ccccc2s1 (centres undefined)	none
Cc1ccc2occ(/C=N/O)c(=O)c2c1	ALDH1A1 block inconclusive
BrC(=C\c1ccccc1)/C=N/Nc1nc(N2CCOCC2)nc(N2CCOCC2)n1	HPGD block 15.8µM (no result: IMPase inh)
CCc1c(C)sc(NC(=O)c2cc(-c3ccco3)on2)c1C#N	HPGD block inconclusive, ALDH1A1 block 28.2µM
COCC1CCCCN1Cc1cn(-c2ccccc2)nc1-c1ccc2c(c1)OCO2 (centres undefined)	ALDH1A1 block inconclusive (no result: HPGD block, IMPase inh, 12-hLO inh)
Cc1[nH]c2ccc(-c3nnc(SCC(=O)NCc4ccco4)n3Cc3ccccc3)cc2c1C	HPGD block 16µM, ALDH1A1 block 32µM, NPSR antag inconclusive
S=c1[nH]nc(Nc2cccc(Cl)c2)s1	ALDH1A1 block 2.51µM (no result: HPGD block, IMPase inh, 12-hLO inh)
NC(=O)c1c(N)sc2c1CCCCC2	HPGD block inconclusive, ALDH1A1 block 14µM
Cc1cc(C(=O)CN2C(=O)NC3(CCCc4sccc43)C2=O)c(C)n1-c1ccccc1 (centres undefined)	ALDH1A1 block 28µM (no result: IMPase inh)
CCn1c(SCC(=O)NCc2ccco2)nnc1-c1cccs1	HPGD block 25µM, ALDH1A1 block 8.9µM
Cc1cccc(NC(=O)Cn2c(O)c(N=NC(=O)c3ccncc3)c3ccccc32)c1	ALDH1A1 block 13µM (no result: HPGD block, IMPase inh, 12-hLO inh)
COc1ccc(C(=O)CSC2=C(C#N)C3(CCCCC3)C(C#N)=C(N)N2)cc1	ALDH1A1 block 8.9µM (no result: HPGD block, IMPase Li inh)
COC(=O)c1ccc(-n2nc(C(F)(F)F)c3c2-c2ccoc2CC3)cc1	ALDH1A1 block inconclusive, NPSR antag inconclusive
O=C(COC(=O)/C=C/c1cccs1)Nc1nc(-c2ccccc2)cs1	ALDH1A1 block 22µM (no result: IMPase inh)
Cc1ccc(C2C(C#N)=C(N)SC(N)=C2C#N)cc1	IMPase Li inh inconclusive, ALDH1A1 block 22.4µM, IMPase inh inconclusive, 12-hLO inh inconclusive
Cc1ccnc(N2CCN(C(=O)CSc3nc4ccccc4nc3N3CCC(C)CC3)CC2)c1	none (no result: HPGD block, IMPase inh, 12-hLO inh)
CCCN1Cc2cccc(C(=O)NCc3ccc(C)cc3)c2C1=O	none (no result: HPGD block, IMPase inh, 12-hLO inh)
